Measured values as given in the GenesisPotency data set.
Hit rate of the full screen: of about 290,000 compounds, about 2,100 (0.72%) were called active. Inconclusive results (about 4%) are left out. This is one part of a sample in which actives are shown more often than they occur. The call rests on the fitted dose curve; in most records, active means well fitted inhibition curve with a large enough effect; inconclusive means small, poorly fitted or top-dose-only effect, or effect the other way; inactive means flat fitted curve, though single readings scatter.

biological target: Fructose-bisphosphate aldolase, Giardia intestinalis (strain ATCC 50803 / WB clone C6) (UniProt A8B2U2); test: qHTS Assay for Inhibitors of Fructose-1,6-bisphosphate Aldolase from Giardia Lamblia
Sequence (A8B2U2 whole entry, looked up, natural form): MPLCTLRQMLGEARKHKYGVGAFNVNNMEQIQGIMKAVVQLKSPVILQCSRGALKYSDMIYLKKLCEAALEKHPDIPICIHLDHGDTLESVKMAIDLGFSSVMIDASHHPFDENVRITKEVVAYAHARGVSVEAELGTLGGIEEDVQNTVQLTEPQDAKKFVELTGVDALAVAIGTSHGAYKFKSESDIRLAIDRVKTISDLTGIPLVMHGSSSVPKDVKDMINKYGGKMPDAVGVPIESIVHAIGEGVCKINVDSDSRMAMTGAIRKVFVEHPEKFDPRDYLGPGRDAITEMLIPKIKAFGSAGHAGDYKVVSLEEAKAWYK

SMILES | outcome
N.N.[Cl][Pt][Cl] | active
